Bioassay records as filed in PubChem.
D1 antag: blocks dopamine activation of the human D1 receptor. HEK293 TREx D1 cells, calcium flux, dopamine EC80; active compounds read low. activity change, negative = inhibition, % at 10 µM. 360,000 tested, 3.2% active; in the data active means activity change below about -30%; further: on the % scale 0 is the no-effect control and ±100 the full control effect
Target sequence (P21728 whole entry, looked up): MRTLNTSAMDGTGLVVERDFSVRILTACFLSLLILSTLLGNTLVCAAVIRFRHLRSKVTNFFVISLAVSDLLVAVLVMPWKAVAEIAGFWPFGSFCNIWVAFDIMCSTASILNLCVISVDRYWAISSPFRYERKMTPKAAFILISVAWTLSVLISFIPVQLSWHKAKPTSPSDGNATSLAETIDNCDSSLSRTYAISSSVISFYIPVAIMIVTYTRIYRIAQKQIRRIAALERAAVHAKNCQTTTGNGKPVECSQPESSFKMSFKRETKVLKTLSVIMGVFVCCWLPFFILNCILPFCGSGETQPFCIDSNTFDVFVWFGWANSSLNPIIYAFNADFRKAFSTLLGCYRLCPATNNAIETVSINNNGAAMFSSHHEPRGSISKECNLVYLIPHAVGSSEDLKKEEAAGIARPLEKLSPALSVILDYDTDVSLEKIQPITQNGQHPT
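Using tetracycline-induced force-coupled D1 Hek293 cells and a calcium dye, signals were followed for 180 s after compound, then for 180 s after EC80 dopamine, to detect inhibitors.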
D1 potentiator: human D1 dopamine receptor positive modulation; HEK293 TREx D1 cells, calcium flux, dopamine EC20 potentiation; 360,000 tested, 0.036% active; potentiation, % at 10 µM; P21728; in the data active means potentiation above about 30%; further: 0% is about no effect
TRHR agonist: TRH receptor (human) agonism | P34981 | TRHR cells, calcium flux fluo-8, FDSS agonist mode | 360,000 tested, 0.18% active | activation, % at 2 µM; further: 0% is about no effect
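TRHR-expressing cells, plated overnight in medium with 10% serum, were loaded with fluo-8 calcium dye at room temperature. After a 10 s baseline, library compound was pin-added and calcium release was recorded kinetically (ex 480/em 530) as agonist response.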
D1 ag: human D1 receptor agonism; P21728; HEK293 T-REx D1 cells, calcium flux, agonist mode; activation, % at 2 µM; 360,000 tested, 1% active; AID 504660; further: 0% is about no effect
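Inducible HEK293 T-REx D1 cells, force-coupled to calcium signalling, were plated at 4000 cells/well with tetracycline and held overnight at 30 C. After no-wash calcium dye loading, compound-evoked calcium rise over 180 s flagged agonists.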
TRHR enhancer: allosteric enhancers of human TRH receptor. 360,000 tested, 0.66% active. TRHR cells, fluo-8 calcium fluorescence, EC20 TRH enhancement. enhancement, % at 2 µM. AID 493056; in the data active means enhancement above about 30%; further: 0% is about no effect
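TRHR-expressing cells loaded with fluo-8 calcium dye were read kinetically (ex 480/em 530) during compound addition, then stimulated with an EC20 of TRH (10 nM final). Enhancement of the Gq-mediated intracellular calcium response was scored.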
* = called active by the depositor. Hits are enriched below; roughly 4.6% of the tested compounds scored in any of these assays. Unless noted, no stated cut-off is given here; in the data, active means activation above about 30%; inactive means the rest.

Cc1nc2cc(CO)ccc2n1C was read as D1 antag -0.2, D1 potentiator 1.0, TRHR agonist 0.4, D1 ag 0.6 and TRHR enhancer 1.4.
`O=C(c1ccoc1)N1CCCC(N2CCN(c3ccc(F)cc3)CC2)C1` (stereo unspecified) gave D1 antag -6.3, D1 potentiator -5.0, TRHR agonist 0.3, D1 ag 0.2 and TRHR enhancer -1.3.
O=C(Nc1ccc(F)cc1)Nc1ccc2snnc2c1 was read as D1 antag -30.6*, D1 potentiator -4.3, TRHR agonist 2.9, D1 ag 48.5* and TRHR enhancer -6.0.
Screening Cc1ccccc1COC(=O)CCCC1=NS(=O)(=O)c2ccccc2N1 returned D1 antag -0.5, D1 potentiator -2.7, TRHR agonist 2.4, D1 ag 30.6* and TRHR enhancer -5.1.
`CCOc1ccc(CN2CCN(CC(O)Cn3c4ccccc4c4ccccc43)CC2)cc1` (stereo unspecified) gave D1 antag -6.1, D1 potentiator -1.8, TRHR agonist 1.0, D1 ag 16.2 and TRHR enhancer -0.2.
Screening O=C(Nc1ccc(Oc2cccc(C(F)(F)F)c2)nc1)c1cccs1 returned D1 antag -45.4*, D1 potentiator -2.4, TRHR agonist -1.4, D1 ag 32.2* and TRHR enhancer 4.9.
Screening CC(C)CC1(C(=O)NCc2cc(F)cc(C(F)(F)F)c2)C=CCN1C(=O)c1ccccc1 (stereo unspecified) returned D1 antag -30.2*, D1 potentiator -0.3, TRHR agonist -0.9, D1 ag -1.5 and TRHR enhancer -18.8.
For COc1cccc(-c2nc(SCC(=O)NCC3CCCO3)c(-c3ccc(Cl)cc3)[nH]2)c1 (stereo unspecified) the results were D1 antag -56.4*, D1 potentiator -3.6, TRHR agonist 2.3, D1 ag 1.7 and TRHR enhancer -1.6.
CCCC(=O)N1CC(=O)Nc2ccc(C)cc2C1c1ccc(F)cc1 (stereo unspecified) was read as D1 antag -87.9*, D1 potentiator -6.5, TRHR agonist -1.2, D1 ag -1.0 and TRHR enhancer 4.2.
`COc1ccc(-c2nc3ccccc3s2)cc1NC(=O)c1cccc(F)c1` gave D1 antag -30.1*, D1 potentiator -0.8, TRHR agonist 0.5, D1 ag 0.5 and TRHR enhancer -0.8.
Screening Cc1cccc(NC(=O)CSc2nc(=O)n(CCCN3CCOCC3)c3c2CCCC3)c1 returned D1 antag 4.2, D1 potentiator -5.5, TRHR agonist -1.2, D1 ag -1.3 and TRHR enhancer -1.1.
`Cc1ccc(SCC(=O)OCC(=O)NCc2cccs2)cc1` gave D1 antag -2.2, D1 potentiator -1.9, TRHR agonist 0.2, D1 ag 0.4 and TRHR enhancer -1.4.
`CC1=Nc2ccccc2/C1=C\c1nc(-c2ccccc2)oc1O` gave D1 antag -8.1, D1 potentiator -3.0, TRHR agonist 9.4, D1 ag 26.6 and TRHR enhancer 28.6.
For COc1cc(C(=O)Nc2ccccc2-c2nc(-c3ccccc3)no2)cc(OC)c1OC the results were D1 antag -11.9, D1 potentiator -5.4, TRHR agonist 49.7*, D1 ag 0.6 and TRHR enhancer 6.0.
Screening Cc1ccc(CN2CCC(CNC(=O)c3ccc(NC(=O)C4=CSCCO4)cc3)CC2)cc1 returned D1 antag -30.0*, D1 potentiator -6.2, TRHR agonist 0.2, D1 ag 11.0 and TRHR enhancer 4.5.
For O=C(Nc1nnc(-c2ccc(Br)cc2)o1)C1=COCCO1 the results were D1 antag -14.0, D1 potentiator -0.8, TRHR agonist -0.1, D1 ag 1.9 and TRHR enhancer -5.0.
NNC(=O)COc1ccc(-c2n[nH]c(C(F)(F)F)c2-c2ccc(Br)cc2)c(O)c1 was read as D1 antag -37.3*, D1 potentiator -7.6, TRHR agonist 1.8, D1 ag 38.9* and TRHR enhancer -3.5.
Screening Cc1ccc(NC(=O)CSCC(=O)Nc2cc(Cl)ccc2N2CCOCC2)cc1 returned D1 antag -5.5, D1 potentiator -6.0, TRHR agonist -0.4, D1 ag 1.2 and TRHR enhancer 0.0.
Screening COCCNC(=O)C(c1ccc(C)o1)N(Cc1ccc(OC)cc1)C(=O)Cn1nnc2ccccc21 (stereo unspecified) returned D1 antag -11.4, D1 potentiator -8.8, TRHR agonist 0.3, D1 ag 56.3* and TRHR enhancer -0.7.
COc1cccc(CNC(=O)c2cccc(NC(=O)CC3SC(N4CCCCC4)=NC3=O)c2)c1 (stereo unspecified) was read as D1 antag 12.0, D1 potentiator -1.2, TRHR agonist 0.3, D1 ag 0.2 and TRHR enhancer 35.7*.
For COCCCNC(=S)N1CCCN(c2nc3cc(C)c(C)cc3cc2C#N)CC1 the results were D1 antag 6.8, D1 potentiator -1.1, TRHR agonist -1.2, D1 ag -0.1 and TRHR enhancer 1.9.
`Cc1ccc(NC(=O)COC(=O)CCCC2=NS(=O)(=O)c3ccccc3N2)cc1C` gave D1 antag -5.8, D1 potentiator 7.6, TRHR agonist -0.4, D1 ag 1.5 and TRHR enhancer 11.3.
`Cc1ccc(C)c(C(=O)CCC(=O)OCn2nnc3ccccc3c2=O)c1` gave D1 antag -63.5*, D1 potentiator -3.9, TRHR agonist -1.1, D1 ag 2.4 and TRHR enhancer -1.4.
CCOC(=O)c1cn(Cc2ccc(C)cc2)nn1 was read as D1 antag -4.5, D1 potentiator 2.6, TRHR agonist 0.1, D1 ag 5.5 and TRHR enhancer 3.2.
Cc1nc(-c2cccc(NC(=O)COc3ccc(Cl)cc3)c2)cs1 was read as D1 antag -43.6*, D1 potentiator -17.5, TRHR agonist -0.2, D1 ag 14.0 and TRHR enhancer -3.5.
Screening CCOC(=O)CSc1nc2nc(C)cc(C)n2n1 returned D1 antag 6.4, D1 potentiator -3.2, TRHR agonist 0.1, D1 ag -2.2 and TRHR enhancer -1.0.
Screening Cc1cc(Cl)ccc1NC(=S)NCCc1ccc(Cl)cc1 returned D1 antag -25.2, D1 potentiator -0.5, TRHR agonist 0.5, D1 ag 13.7 and TRHR enhancer -3.6.
COc1cc(CNCCc2ccc(F)cc2)ccc1OCc1ccc(Cl)nc1 was read as D1 antag -40.0*, D1 potentiator -20.6, TRHR agonist 5.8, D1 ag 91.9* and TRHR enhancer 6.2.
For O=C1NC(=S)N/C1=C\c1ccc(Oc2ccc(C(F)(F)F)cc2[N+](=O)[O-])c(Cl)c1 the results were D1 antag -51.6*, D1 potentiator 3.0, TRHR agonist 0.4, D1 ag -0.1 and TRHR enhancer -1.0.
Cc1cc(/C=C(\C#N)C(=O)NCc2cccs2)c(C)n1-c1ccc([N+](=O)[O-])cc1 was read as D1 antag -55.9*, D1 potentiator -11.2, TRHR agonist 0.8, D1 ag 3.6 and TRHR enhancer -3.7.
